Bioassay records as filed in PubChem BioAssay.
HCV inhibitor = qHTS Assay for Inhibitors of Hepatitis C Virus (HCV) | Huh7.5.1 HCVcc-Cre infection, luciferase reporter, 44 h | Potency, µM (doses to about 41.8 µM), inactives show at the highest dose activity change, negative = inhibition, usual class: inhibitors | actives 3.4% (n = 340,000); also: % is scaled to controls: 0 for no effect and ±100 for the full control effect
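Cells (1,000/well) were plated 4 h before compound, then infected with HCVcc-Cre virus (~0.5 moi). After 44 h further culture, infection was read as luciferase luminescence following a 15 min substrate incubation at room temperature.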
Vaccinia Venus = qHTS for Stage-Specific Inhibitors of Vaccinia Orthopoxvirus: Venus Reporter Primary qHTS; Vaccinia virus Venus reporter expression, fluorescence; Potency, µM (titrated, usually from 36.5 µM), inactives show at the top dose activity change, negative = inhibition, usual class: inhibitors; actives 0.46% (n = 330,000); calls by dose curve; tested in A549 cells; also: % is scaled to controls: 0 for no effect and ±100 for the full control effect; nearly all actives have a fitted effect of over 30% in size
Pf growth 48h = Primary qHTS for delayed death inhibitors of the malarial parasite plastid, 48 hour incubation; P. falciparum luciferase growth in erythrocytes, 48 h; Potency, µM (doses to about 28.7 µM), for the others: top-dose activity change, negative = inhibition, usual class: inhibitors; actives 5.9% (n = 310,000); also: % is scaled to controls: 0 for no effect and ±100 for the full control effect
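Luciferase-expressing parasites in RBCs, 2% Hct / 0.1% parasitemia final; RPMI 1640 + 0.5% Albumax; 37 C, 5% CO2, one generation; luminescence read-out, lower signal = inhibition.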
Pf growth 96h = Primary qHTS for delayed death inhibitors of the malarial parasite plastid, 96 hour incubation | P. falciparum luciferase reporter growth, 96 h | actives 6.9% (n = 320,000) | Potency, µM (highest dose often 28.7 µM), without a hit: top-dose activity change, negative = inhibition, usual class: inhibitors; also: % is scaled to controls: 0 for no effect and ±100 for the full control effect
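Luminescence readout: decreased luciferase signal marks inhibited growth of reporter-expressing P. falciparum in infected red cells (2% hematocrit, 0.05% parasitemia final), exposed to compound two generations (96 h, 37 C, 5% CO2).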
VACV mCherry inh = qHTS for Stage-Specific Inhibitors of Vaccinia Orthopoxvirus: mCherry Reporter Primary qHTS; actives 0.63% (n = 310,000); Potency, µM (doses to about 36.5 µM), for the others: top-dose activity change, negative = inhibition, hits mostly inhibitors; AID 720579, 2013; Vaccinia virus mCherry reporter infection, fluorescence; calls by dose curve; tested in A549 cells; also: % is scaled to controls: 0 for no effect and ±100 for the full control effect; nearly all actives have a fitted effect of over 35% in size
NS1 function inh = qHTS Assay for Inhibitors of Influenza NS1 Protein Function; actives 0.4% (n = 270,000); AID 2326, 2010; Potency, µM (doses to about 46.1 µM), without a hit: top-dose activity, positive = more growth; calls by dose curve; also: actives are rising curves; nearly all actives have a fitted effect of over 50% in size
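Growth recovery, yeast-based: influenza A NS1 expressed in S. cerevisiae causes slow growth, and suppressors are detected by OD600. The parent strain without NS1 is used as positive control.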
The depositor's hits bear a star; [ ] = dose if it differs, or a comment. A selection: hits, their analogues and other compounds. The true share with any hit is near 11%. Unless noted, calls follow the shape of the dose curve; as a rule, active = well fitted inhibition curve with a large enough effect; inconclusive = small, poorly fitted or top-dose-only effect, or another doubt; inactive = no such curve, though single readings can be large or run the other way. Potency is read from the fitted curve at half-maximal effect.

For COc1ccccc1C1C=C(c2ccc(C)cc2)Nc2nnnn21 (stereo not drawn) the results were HCV inhibitor inconclusive, Vaccinia Venus inconclusive, Pf growth 48h -16.6%, Pf growth 96h inconclusive, VACV mCherry inh inconclusive and NS1 function inh -2.3%.
For Cc1ccc(S(=O)(=O)Nc2ccc3c(c2)C(=O)N([C@H](C)CO)C[C@H](C)[C@@H](CN(C)Cc2ccc(-c4ccccc4)cc2)O3)cc1 the results were HCV inhibitor inconclusive, Vaccinia Venus 10µM* and VACV mCherry inh inconclusive.
COc1ccc(S(=O)(=O)/N=C2/C=CC(=O)C(C)=C2C)cc1 was read as HCV inhibitor 12.6µM*, Pf growth 48h inconclusive, Pf growth 96h inconclusive and NS1 function inh 14.4%.
Screening COc1ccc(Cl)cc1N1C(=O)CN(Cc2cc(OC)c(OC)c(OC)c2)C1=S returned HCV inhibitor 15.8µM*, Pf growth 48h 3.29µM*, Pf growth 96h 37.1% and NS1 function inh -12.5%.
Screening COc1ccccc1NC(=O)c1oc2ccccc2c1NC(=O)C1CC1 returned HCV inhibitor -26.9%, Vaccinia Venus -17.9%[7.34 µM], Pf growth 48h 11.7µM*, Pf growth 96h 14.7µM*, VACV mCherry inh -0.9%[7.34 µM] and NS1 function inh -2.4%.
Screening CCOC(=O)c1c(C)[nH]c(C(=O)N/N=C/c2cccc(OC)c2)c1C returned HCV inhibitor 22.4µM*, Vaccinia Venus inconclusive, Pf growth 48h -7.4%, Pf growth 96h -24.9%, VACV mCherry inh inconclusive and NS1 function inh 5.2%.
CCOc1ccc(NC(=O)c2sc3nc4n(c(=O)c3c2C)CCCC4)cc1 was read as Vaccinia Venus -11.0% and VACV mCherry inh -7.4%.
CCOC(=O)Cc1csc(NC(=O)COc2ccc3c(c2)CCC3)n1 was read as HCV inhibitor -20.4%, Vaccinia Venus -5.4%, Pf growth 48h inconclusive, Pf growth 96h 30.1%, VACV mCherry inh -13.3% and NS1 function inh -26.3%.
Screening O=C(NNc1nc(-c2ccc(F)cc2)cs1)c1ccccc1 returned HCV inhibitor inconclusive, Vaccinia Venus -14.4%, Pf growth 48h 5.22µM*, Pf growth 96h 8.28µM*, VACV mCherry inh -16.5% and NS1 function inh 6.3%.
Screening CCOc1ccc(CNC(=O)CN2C(=O)CSc3ccc(S(=O)(=O)N4CCOCC4)cc32)cc1 returned Vaccinia Venus -18.9% and VACV mCherry inh inactive.
`O=C(c1cc(S(=O)(=O)N2CCN(c3ccccc3)CC2)ccc1Cl)N1CCCC(C(F)(F)F)C1` (stereo not drawn) gave HCV inhibitor 7.94µM*, Vaccinia Venus -28.9%, Pf growth 48h inconclusive, Pf growth 96h inconclusive and VACV mCherry inh -7.5%.
For CC1CCCCC12NC(=O)N(CC(=O)N1CCN(Cc3ccc(C#N)cc3)CC1)C2=O (stereo not drawn) the results were HCV inhibitor 10µM*, Pf growth 48h -1.9% and Pf growth 96h -29.0%.
For Cc1cc(NC(=O)Cn2nc(C(F)(F)F)c3c2CCC3)no1 the results were HCV inhibitor 1.6%, Vaccinia Venus -2.3%, Pf growth 48h inconclusive and NS1 function inh -5.7%.
For COc1cccc(C(=O)N/N=C/C(Br)=C/c2ccccc2)c1 the results were HCV inhibitor inconclusive, Vaccinia Venus inconclusive, Pf growth 48h 13.1µM*, Pf growth 96h -18.6%, VACV mCherry inh inconclusive and NS1 function inh 1.4%.
For Cc1ccccc1-c1cc(-c2ccccc2O)n[nH]1 the results were HCV inhibitor 7.08µM*, Vaccinia Venus -24.9%, Pf growth 48h 64.8%, VACV mCherry inh -8.3% and NS1 function inh -150.1%.
Clc1ccc(-c2cnc3n2CCC3)cc1 was read as HCV inhibitor inconclusive, Pf growth 48h inconclusive, Pf growth 96h -32.2% and NS1 function inh -3.6%.
Screening Cc1ccc(O)c(C(=O)CC(=O)c2ccccc2Cl)c1 returned HCV inhibitor 5.01µM*, Vaccinia Venus -17.6%, Pf growth 48h 14.7µM*, Pf growth 96h 15.6%, VACV mCherry inh -11.8% and NS1 function inh -59.2%.
For CCc1nnc(N/N=C/c2ccc(-c3ccc([N+](=O)[O-])cc3)o2)n1N the results were HCV inhibitor -9.5%, Vaccinia Venus inconclusive, Pf growth 48h 11.7µM*, Pf growth 96h inconclusive and VACV mCherry inh inconclusive.
For COc1ccc(CC(=O)N2CC(=O)N(CCc3ccccc3)C(=O)C2)cc1 the results were HCV inhibitor 19.2%, Vaccinia Venus 5.2%, Pf growth 48h 16.4%, Pf growth 96h -29.2% and NS1 function inh 2.6%.
For COc1ccc(CNC(=O)c2cnn(-c3ccc(C)cc3)c2C2CCN(C(=O)OC(C)(C)C)CC2)cc1 the results were Vaccinia Venus -25.7% and VACV mCherry inh inconclusive.
`CC(C)CC1(C(=O)NCCc2c[nH]c3ccccc23)C=CCN1C(=O)c1ccccc1` (stereo not drawn) gave HCV inhibitor 0.0%[8.37 µM], Vaccinia Venus -6.0%, Pf growth 48h inconclusive, Pf growth 96h 10.4µM*, VACV mCherry inh inactive and NS1 function inh -7.2%.
For N#Cc1ccc(-c2ccccc2)nc1SCC(=O)c1cc2ccccc2oc1=O the results were HCV inhibitor 6.4%, Vaccinia Venus -6.6%, Pf growth 48h 9.28µM*, Pf growth 96h inconclusive, VACV mCherry inh -26.0% and NS1 function inh 16.4%.
CCCCN(CC)CCCNC(=O)c1ccc2c(c1)N(Cc1ccc(C)cc1)C(=O)c1ccccc1S2 was read as Vaccinia Venus inconclusive and VACV mCherry inh 12.6µM*.
Screening NC(=O)c1ccc(Cn2c(C(=O)c3cc(Cl)c(N)c(Cl)c3)c3ccccc3[n+]2[O-])cc1 returned HCV inhibitor -1.9%, Vaccinia Venus -22.4%, Pf growth 48h inconclusive, Pf growth 96h inconclusive and VACV mCherry inh -22.8%.
Cc1ccc(S(=O)(=O)N2CCC(c3nnc(SCCN4CCCC4)n3C)CC2)cc1 was read as HCV inhibitor 4.7%, Vaccinia Venus -12.6%, Pf growth 48h 9.4%, Pf growth 96h inconclusive, VACV mCherry inh -18.4% and NS1 function inh -32.8%.
